The values that follow come from PubChem BioAssay AID463190 (Sanford-Burnham Center for Chemical Genomics, 2010).

About 7,300 (2.2%) of roughly 330,000 compounds were called active. The list comes from a sample in which actives are over-represented; it also holds similar structures and randomly drawn compounds. A number with no mark means an inactive call.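 Rule for the calls: active = inhibition of at least 40%; inactive = the rest.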

This experiment in a line: growth inhibitors of tim10-1 mutant yeast, primary screen, luminescence, uHTS (AID 463190).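 Note: mutant grown at 25 °C; 0% = DMSO wells with yeast and 100% = wells holding no yeast.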 Conditions: S. cerevisiae tim10-1 ts strain growth, BacTiter-Glo, 24 h; at 20 µM; hits give high values.
On to `CC1CCN(CC(=O)c2c[nH]c3ccccc23)CC1`, for which the inhibition is 16%. Under `COc1ccc(N2CCN(C(CNS(=O)(=O)c3ccc(C)cc3)c3ccccc3)CC2)cc1` (centres undefined) stands 4.98%; under `CCc1cc(C(N)=O)c(NC(=O)c2ccc(OC)cc2)s1`, 45.5% (active); under `CCc1nc(C)cn1S(=O)(=O)c1cc(OC)c(C)cc1C`, 14.4%.

For `O=C(NCCc1ccccc1)Oc1ccc(Cl)cc1`, the inhibition is 13.9%. Under `Cc1cc(C)n(CCNCc2c(C(=O)N3C[C@@H](C)O[C@@H](C)C3)nc3ccc(Cl)cn23)n1` stands 5.77%. In the case of `CCOC(=O)c1ccc(NNC(C)=O)c([N+](=O)[O-])c1`, the inhibition was 9.84%. As to `CN(Cc1cccs1)C(=O)CN1C(=O)c2ccccc2S1(=O)=O`, the inhibition was -8.18%. Under `Cc1[nH]c2ccccc2c1/C=C(/C#N)C(=O)NC(C)C` stands 20.4%; under `CCOc1ccc2nc(N3CCCN(C(=O)Nc4ccccc4C)CC3)c(C#N)cc2c1`, 42.1% (active); under `COc1ccc(C(C(=O)NC2CCCCC2)N(C(=O)Cc2c[nH]c3ccccc23)c2ccccc2)cc1OC` (centres undefined), 13.4%. The figure for `COc1ccc(N2CCN(C(=O)c3ccc4c(Cl)c5c(nc4c3)CCCC5)CC2)cc1` is -0.417%.

Consider `CC(C)(C)NC(=O)NC(=O)COC(=O)C1(C)CC1(Cl)Cl` (centres undefined), for which the inhibition is 21.3%. `COc1cccc(CNc2nc3nc4c(c(=O)n3[nH]2)CCC4)c1`: the inhibition was -3.51%. Consider `Cc1ccc(/C(N)=N/OC(=O)COc2ccc(Cl)c(C)c2)cc1`, for which the inhibition was 41.2% (active). As for `CCc1ccc(-c2cc3c(=O)n(CC(=O)NCCCN4CCN(Cc5ccccc5)CC4)nc(C)n3n2)cc1`, the inhibition was 43.7% (active). In the case of `CCCn1c(SCC(=O)Nc2ccc(C)c(S(=O)(=O)N3CCOCC3)c2)n[nH]c1=O`, the inhibition is 11.7%. The figure for `NC(=O)c1ccsc1NC(=O)c1ccco1` is -3.6%. The figure for `Cc1ccc(Nc2nc(-c3ccc(O)cc3O)cs2)nc1` is 43.9% (active); for `CC(C)c1ccc(S(=O)(=O)NC2CCCC2)cc1` it is 19%; for `O=C(NC1CCCC1)C(=O)c1c[nH]c2ccccc12` it is -16.2%. On to `CN=C1C=C/C(=N/N=c2\ccn(O)cc2C)C=C1C`, for which the inhibition is 16.6%. The figure for `CCCOc1ccc(Cc2c(Cl)nc(SC)nc2NC)cc1` is 35.5%; for `O=C(NNc1c2ccccc2nc2ccccc12)c1cc2ccccc2cc1O` it is 48.9% (active). As to `C/C(=N\NC(=S)NCc1ccccc1)c1ccc(Cl)cc1`, the inhibition is 22.9%. Regarding `Cc1ccc(S(=O)(=O)N2CCC(C(=O)NCCC3=CCCCC3)CC2)cc1C`, the inhibition is -3%. Under `c1ccc(-c2nc(NCc3ccco3)c3ccccc3n2)cc1` stands 51.3% (active); under `CC(C)OCC(O)CN1CCN(C(c2ccccc2)c2ccccc2)CC1` (centres undefined), 6.5%; under `CCOC(=O)C1CCN(C(=O)Cn2nc(C)c3c(C)n(-c4ccccc4)nc3c2=O)CC1`, 27.3%. The figure for `O=C(Cc1ncc(C(F)(F)F)cc1Cl)Nc1cccc(Br)c1` is 47.5% (active); for `CCOc1cc2[nH]c(=S)n(Cc3ccc(C(=O)N4CCN(C)CC4)cc3)c(=O)c2cc1OCC` it is 4.68%. Under `CCN1C(=O)[C@@H]2[C@@H](c3ccc(-c4cccc(Cl)c4)cc3)N3CCC[C@@]3(C(=O)OC)[C@@H]2C1=O` stands 30.1%; under `COc1cccc(-n2c(=S)sc3c(=O)n(-c4ccccc4OC)c(SCC4OCCO4)nc32)c1`, 4.35%; under `COC(=O)c1cccc([N+](=O)[O-])c1CS(=O)(=O)c1ccc(C)cc1`, 24.5%. As for `Cc1ccc(C)c(N2CCN(S(=O)(=O)c3c(C)[nH]c(C)c3C(=O)N3CCCC3)CC2)c1`, the inhibition is -8.05%.

Turning to `COc1ccc(N2CCN(C(=O)COC(=O)c3cccc(S(=O)(=O)Nc4ccccc4OC)c3)CC2)cc1`, the inhibition was 19.1%. Under `CC(=O)Nc1nc(C)c(Cc2ccccc2)c(=O)[nH]1` stands 13.2%.

For the compound `COc1ccc(CNC(=O)COC(=O)/C=C/c2ccc(S(=O)(=O)N3CCOCC3)cc2)cc1`, the inhibition was 20%. The figure for `CCN1C(=NCCc2cccnc2)N[C@@H](c2ccccc2)C(C(=O)OC)=C1C` is 0.495%; for `FC(F)(F)c1ccc(CN2C[C@@H]3C(c4ccccc4)C4(c5ccccc5)CC3(C4)[C@H]2c2ccccc2)cc1` (some centres undefined) it is 28.9%; for `CCC(=O)c1ccc(OCC(=O)N(CC)CC2COc3ccccc3O2)cc1` (centres undefined) it is 18.9%. Under `CCCCn1c(=S)[nH]c2cc(S(=O)(=O)N3CCCCC3)ccc21` stands 19.1%; under `O=[N+]([O-])c1ccc(N/N=C2/CCCCC2c2ccccn2)c([N+](=O)[O-])c1` (centres undefined), 42% (active); under `O=c1cnnc(Nc2ccccc2F)[nH]1`, -10.8%. Take `Cc1ccc2c(c1)nnc1nnc(SCC(=O)O)n12`: the inhibition is -10.5%. As for `COC(=O)c1cc(S(=O)(=O)NCC2CCN(Cc3ccc(Cl)cc3)CC2)cn1C`, the inhibition is -24.4%. Turning to `CC(C)(C)c1cc(CN2CCN(CCC#N)CC2)cc(C(C)(C)C)c1O`, the inhibition was -1.87%.

Regarding `Cc1oc2c(c1C(=O)N1CCOCC1)C(=O)c1ccccc1C2=O`, the inhibition is 58.7% (active).

On to `CCc1cccc(C)c1NC(=O)COC(=O)CC1CCCC1`, for which the inhibition was 2.51%. The figure for `Cc1ccccc1C1=N/C(=C/c2cccnc2)C(=O)O1` is 31.3%; for `COc1ccc(NC(=O)CCCN2C(=O)C(c3ccccc3)Oc3cccnc32)cc1` (centres undefined) it is 37%; for `COc1ccc(Cl)cc1NC(=O)[C@@H]1CCCN1C(=O)c1cccs1` it is 33.9%. The figure for `CC(C)(C)c1ccc(CN2C(=O)c3ccccc3S2(=O)=O)cc1` is 15%.

For `O=C(CSc1nnc(Cn2cnc3ccccc32)o1)c1ccccc1`, the inhibition is 24.1%. For `COc1cc(N2C(=O)CSC2=S)cc(OC)c1OC`, the inhibition was -10%.

For `CC1CCN(CCCNC(=O)CN2C(=O)CSc3ccc(S(=O)(=O)N4CCCCC4)cc32)CC1`, the inhibition was 25.2%. The figure for `O=C(Nc1ccc(C(=O)NCc2ccccc2Cl)cc1)C1=CSCCO1` is -4.56%; for `COc1ccc(CNC(=O)COc2ccccc2C(=O)c2cnn(-c3ccccc3)c2)cc1OC` it is 4.14%; for `O=C(c1ccc(S(=O)(=O)c2ccccc2)cc1)N1CCCCCC1` it is 15.7%. On to `CCC(C)c1ccccc1NC(=O)CN(C)CC(=O)Nc1ccccc1SC` (centres undefined), for which the inhibition was 11.9%.

For `OC(COCCC12CC3CC(CC(C3)C1)C2)CN1CCCCC1` (centres undefined), the inhibition is 4.4%. Under `Cc1ccc2c(c1)C1CN(C)CCC1N2S(=O)(=O)c1ccc(Oc2ccc([N+](=O)[O-])cc2)cc1` (centres undefined) stands 43.1% (active); under `CCC(C)[C@@H](C(=O)N1CCNCC1)n1cc(CCCCN)nn1` (some centres undefined), -13.3%; under `O=C(NC(=S)NC1CCCCC1)c1ccc(Cl)cc1`, 34.7%. As to `COc1ccc2c(CC(=O)N3CCc4cc(OC)c(OC)cc4C3)coc2c1`, the inhibition was 8.12%. The figure for `Cc1sc2ncnc(SCC(=O)Nc3ccc(CN4CCCC4)cc3)c2c1C` is 46.3% (active). The figure for `COc1ccc(N2C(=O)CC(SC(C)C)C2=O)cc1` (centres undefined) is -8.61%; for `Cc1ccc(N2CCN(C(=O)c3cccs3)CC2)c(C)c1` it is -6.62%.

For the compound `O=S(=O)(Nc1cccc(Oc2ccc(Cl)cc2)n1)c1ccc(F)cc1`, the inhibition was 43.9% (active). Under `Cc1ccc(CC(=O)Nc2ccc(S(=O)(=O)N3CCOCC3)cc2)cc1C` stands 19%.

Regarding `O=C(Nc1ccncc1)Nc1ccc(F)cc1`, the inhibition is -16.8%.

As to `NS(=O)(=O)c1ccc(CCNC(=O)c2ccc([N+](=O)[O-])cc2[N+](=O)[O-])cc1`, the inhibition was 2.98%. The figure for `C/C(=N\NC(=S)NCc1ccccc1)C1CCCCC1` is 42.6% (active); for `COc1ccccc1C1CCN(c2ccc([N+](=O)[O-])cn2)CC1` it is 14.4%. Under `O=C(NCc1ccco1)c1nc2ncccn2n1` stands 1.9%. As to `COc1cc(NC(=O)COC(=O)c2ccc([N+](=O)[O-])s2)cc(OC)c1OC`, the inhibition was 30.9%. The figure for `CSc1nnc(NC(=O)c2nc(S(=O)(=O)Cc3ccc(C)cc3)ncc2Cl)s1` is 41% (active); for `CCOc1ccc(CCNC(=O)C2=C(C)C(=O)OC23CCC(C)CC3)cc1OCC` (centres undefined) it is 19.9%; for `O=C(COC(=O)Cc1ccc([N+](=O)[O-])cc1)NC1CCCCCC1` it is 13.1%. The figure for `S=c1[nH]nc(COc2ccccc2)n1-c1ccccc1` is 21.4%. With `CC(C)(Oc1ccc(C2CC2(Cl)Cl)cc1)C(=O)O` (centres undefined), the inhibition is 9.95%. Regarding `Cc1ccoc1C(=O)Nc1cccc(Oc2ccccc2)c1`, the inhibition was 49.3% (active).

As to `c1c2c(cc3sc(N4CCCCC4)nc13)OCCO2`, the inhibition is 43.1% (active). With `O=C1c2cccc(OCC(=O)N3N=C(c4cccs4)CC3c3ccc(F)cc3)c2CCN1Cc1ccccc1` (centres undefined), the inhibition is 19.6%.

Take `CCOc1ccccc1NC(=O)Cn1nnc(C(=O)NCc2cccs2)c1N`: the inhibition was 10.5%. The figure for `CC1CCCCC1NC(=O)COc1ccc(C#N)cc1` (centres undefined) is -1.06%; for `S=C(NCCc1ccccc1)Nc1ccccc1` it is 19.1%; for `N/C(Cc1ccc([N+](=O)[O-])cc1)=N\OC(=O)COc1ccc2ccccc2c1` it is 68.6% (active). The figure for `O=C(NCc1ccc(Cl)cc1)NCc1ccc(Cl)cc1` is -35.2%; for `COc1ccc(N2C(=O)CC(Sc3n[nH]c(-c4ccc(C)cc4)n3)C2=O)cc1` (centres undefined) it is 54.7% (active). The figure for `Cc1ccc(S(=O)(=O)NCC(=O)NNC(=O)c2ccc(Br)cc2)cc1C` is 6.99%. Consider `Cc1ccc(S(=O)(=O)NCC(=O)N2CCOCCOCCOCCOCC2)cc1`, for which the inhibition is 3.97%.

Consider `Cc1ccccc1NC(=O)NCC1CCN(Cc2cccc(Cl)c2)CC1`, for which the inhibition was 4.31%. Consider `Cc1nc2ccccc2cc1OCc1ccc(F)cc1`, for which the inhibition is 40.5% (active).

Usually inhibition stands for the change of the read-out against control, counted positive when it falls.
